Calls of active or inactive are those of the source.

The test system of experiment [1] is PRMT1 (protein arginine N-methyltransferase 1). Briefly: PRMT1 binders on small-molecule microarrays, primary screen, biochemical, small-molecule microarray, 635 nm fluorescence (AID 1088).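 Also: binding of Prmt1 protein to compounds spotted on small-molecule microarray slides.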 The note with it: small-molecule microarray binding, higher = more signal.
Experiment [2] is described as follows: yeast growth modulation, basal conditions, primary screen, YJM789 clinical isolate, OD600, 24 h (AID 1089).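 Also: growth of clinical yeast isolate S. cerevisiae YJM 789 seeded 1000 cells per well; test concentration not given here.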 The conditions noted are these: S. cerevisiae YJM789 growth, higher = more signal, called active from +8 up or from −8 down.
The nature of experiment [3]: fission yeast growth modulation, primary screen, strain 972, OD600, 24 h, no modulator (AID 1090).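 Also: basal condition with compound alone and no growth modifier present; test concentration not given here.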 The conditions noted are these: S. pombe 972 growth, higher = more signal, called active from +8 up or from −8 down.
Experiment [4] can be described thus: S. cerevisiae growth modulation with rapamycin, primary screen, strain BY4716, OD600, 96 h (AID 1091). Also: test concentration not given here. The conditions noted are these: higher = more signal, called active from +8 up or from −8 down.
In experiment [5] the target is Torsin-1A-interacting protein 2 (Homo sapiens) (UniProt Q8NFQ8). Kind of experiment: LULL1 binders on small-molecule microarray, primary screen, cell lysate, human LULL1 lysate, 635/667 nm fluorescence (AID 1092).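 Also: probe is lysate of COS7 cells overexpressing human LULL1; score merges per-feature 667 nm fluorescence with signal-to-noise.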 The note with it: hLULL1 lysate binding, 635 nm fluorescence, higher = more signal.
The nature of experiment [6]: E. coli growth modulation, two-sided OD650, primary screen, E. coli filamentation project, strain DRC41, 24 h (AID 1093).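 Also: MC1000 strain lacking acrAB efflux and sulA so SOS filamentation is blocked; test concentration not given here.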 The conditions noted are these: OD650, 24 h, higher = more signal, called active from +8 up or from −8 down.
Experiment [7] is described as follows: small-molecule microarray binders of probe aLefty2, primary screen, biochemical, biotinylated probe, 635/667 nm fluorescence (AID 1094).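 Also: score merges spot fluorescence near 667 nm with spot signal-to-noise ratio.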 The conditions noted are these: higher = more signal.
Experiment [8] has as its system Noggin (protein binding on small-molecule microarray). Kind of experiment: Noggin binders on small-molecule microarray, primary screen, biochemical, 635/667 nm fluorescence (AID 1095).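 Also: score merges 667 nm feature fluorescence with signal to noise over triplicate slides.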 The note with it: 635 nm fluorescence, higher = more signal.
For experiment [9], the target named is Neurogenic locus notch homolog protein 3 (Homo sapiens) (UniProt Q9UM47). Briefly: NOTCH3 binders on small-molecule microarray, primary screen, biochemical, 635/667 nm fluorescence (AID 1096). The note with it: NOTCH3 binding, 635 nm fluorescence, higher = more signal.
Experiment [10] is described as follows: small-molecule microarray binders of probe aEGFR, primary screen, biochemical, biotinylated probe, 635/667 nm fluorescence (AID 1097).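 Also: probe is a biotinylated anti-EGFR antibody binding compounds printed on slides; score combines fluorescence near 667 nm and signal to noise of each spot.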 The conditions noted are these: higher = more signal.
Experiment [11] deals with Plasmodium falciparum Sir2 (PF13_0152, Sir2A). Briefly: pfSir2 binders on small-molecule microarrays, primary screen, biochemical, small-molecule microarray, 635 nm fluorescence (AID 1098).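 Also: score merges spot fluorescence intensity with its signal-to-noise ratio.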 The conditions noted are these: small-molecule microarray binding, fluorescence 635 nm; higher = more signal.
A short description of experiment [12]: small-molecule microarray binders of probe aDKK1, primary screen, biochemical, biotinylated probe, 635/667 nm fluorescence (AID 1099).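 Also: score merges 667nm spot fluorescence with signal to noise across triplicate slides; reference of the scale not given here.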 The conditions noted are these: higher = more signal.
A short description of experiment [13]: small-molecule microarray binders of probe aCHRDL2, primary screen, biochemical, biotinylated probe, 635/667 nm fluorescence (AID 1100). The conditions noted are these: higher = more signal.
Experiment [14] in a line: splicing luciferase reporter signal modulators, primary screen, spliceosome inhibition project, cell-based, HEK293, splice +/- reporter (AID 1101).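 Also: HEK293 cells carrying a splicing-competent luciferase reporter gene; test concentration not given here.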 The conditions noted are these: luminescence, 24 h, higher = more signal, called active from +8 up or from −8 down.
Experiment [15] addresses Fibroblast growth factor 10 (Homo sapiens) (UniProt O15520). Briefly: FGF10 binders on small-molecule microarrays, primary screen, biochemical, small-molecule microarray, 635 nm fluorescence (AID 1102). The conditions noted are these: FGF10 binding, fluorescence 635 nm, higher = more signal.
The test system of experiment [16] is glycogen synthase kinase-3 (GSK3A per assay name; protocol says GSK3B). Briefly: GSK3 binders on small-molecule microarrays, primary screen, biochemical, small-molecule microarray, 635 nm fluorescence, GSK3A (AID 1103). Also: the record names both GSK3A and GSK3B. The conditions noted are these: small-molecule microarray binding, fluorescence 635 nm; higher = more signal.
Experiment [17] concerns the target Epidermal growth factor receptor (Homo sapiens) (UniProt P00533). Briefly: EGFR binders on small-molecule microarrays, primary screen, biochemical, small-molecule microarray, 635 nm fluorescence (AID 1104).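 Also: score merges 667 nm emission intensity with spot signal to noise over triplicate slides.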 The conditions noted are these: EGFR binding, higher = more signal.
Experiment [18] addresses Follistatin-related protein 3 (Homo sapiens) (UniProt O95633). Kind of experiment: FSTL3 binders on small-molecule microarrays, primary screen, biochemical, small-molecule microarray, 635 nm fluorescence (AID 1105).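 Also: score merges emission near 667 nm and signal to noise per printed spot across three slides.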 The conditions noted are these: FSTL3 binding, higher = more signal.
Experiment [19] addresses Dickkopf-related protein 1 (Homo sapiens) (UniProt O94907). Kind of experiment: DKK1 binders on small-molecule microarrays, primary screen, biochemical, small-molecule microarray, 635 nm fluorescence scan (AID 1106).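 Also: score merges emission near 667 nm with signal to noise over three replicate slides.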 The conditions noted are these: DKK1 binding, higher = more signal.
In experiment [20] the test system is Inhibin beta A chain (activin A). Briefly: INHBA (activin A) binders on microarrays, primary screen, biochemical, small-molecule microarray, 635 nm fluorescence scan (AID 1107).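 Also: mouse activin A protein probed at 4.33 µg/mL on printed slides; score merges bound-protein fluorescence near 667 nm with spot signal-to-noise.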 The conditions noted are these: small-molecule microarray binding, higher = more signal.

Follistatin-related protein 3 (Homo sapiens), sequence (O95633 whole entry, looked up): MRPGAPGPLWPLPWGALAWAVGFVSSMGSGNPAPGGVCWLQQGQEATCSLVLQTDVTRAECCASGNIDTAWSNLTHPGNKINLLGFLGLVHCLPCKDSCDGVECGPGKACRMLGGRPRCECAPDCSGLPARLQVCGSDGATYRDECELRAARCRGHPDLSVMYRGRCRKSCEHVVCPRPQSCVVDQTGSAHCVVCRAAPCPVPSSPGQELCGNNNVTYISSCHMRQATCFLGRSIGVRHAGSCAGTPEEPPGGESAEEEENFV
Torsin-1A-interacting protein 2 (Homo sapiens), sequence (Q8NFQ8 whole entry, looked up): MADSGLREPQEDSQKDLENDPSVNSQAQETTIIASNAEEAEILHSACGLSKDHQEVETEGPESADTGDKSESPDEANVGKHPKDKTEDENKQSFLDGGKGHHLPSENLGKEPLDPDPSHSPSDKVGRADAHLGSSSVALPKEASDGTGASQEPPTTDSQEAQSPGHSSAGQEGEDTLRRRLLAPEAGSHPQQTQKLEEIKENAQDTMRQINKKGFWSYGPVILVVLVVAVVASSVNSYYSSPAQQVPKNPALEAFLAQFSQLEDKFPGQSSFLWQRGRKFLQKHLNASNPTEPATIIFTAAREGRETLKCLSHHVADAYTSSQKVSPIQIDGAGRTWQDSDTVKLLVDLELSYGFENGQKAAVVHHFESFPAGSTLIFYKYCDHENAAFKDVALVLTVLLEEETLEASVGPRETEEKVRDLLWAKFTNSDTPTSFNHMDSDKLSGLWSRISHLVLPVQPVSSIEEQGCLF
Neurogenic locus notch homolog protein 3 (Homo sapiens), sequence (Q9UM47 whole entry, looked up): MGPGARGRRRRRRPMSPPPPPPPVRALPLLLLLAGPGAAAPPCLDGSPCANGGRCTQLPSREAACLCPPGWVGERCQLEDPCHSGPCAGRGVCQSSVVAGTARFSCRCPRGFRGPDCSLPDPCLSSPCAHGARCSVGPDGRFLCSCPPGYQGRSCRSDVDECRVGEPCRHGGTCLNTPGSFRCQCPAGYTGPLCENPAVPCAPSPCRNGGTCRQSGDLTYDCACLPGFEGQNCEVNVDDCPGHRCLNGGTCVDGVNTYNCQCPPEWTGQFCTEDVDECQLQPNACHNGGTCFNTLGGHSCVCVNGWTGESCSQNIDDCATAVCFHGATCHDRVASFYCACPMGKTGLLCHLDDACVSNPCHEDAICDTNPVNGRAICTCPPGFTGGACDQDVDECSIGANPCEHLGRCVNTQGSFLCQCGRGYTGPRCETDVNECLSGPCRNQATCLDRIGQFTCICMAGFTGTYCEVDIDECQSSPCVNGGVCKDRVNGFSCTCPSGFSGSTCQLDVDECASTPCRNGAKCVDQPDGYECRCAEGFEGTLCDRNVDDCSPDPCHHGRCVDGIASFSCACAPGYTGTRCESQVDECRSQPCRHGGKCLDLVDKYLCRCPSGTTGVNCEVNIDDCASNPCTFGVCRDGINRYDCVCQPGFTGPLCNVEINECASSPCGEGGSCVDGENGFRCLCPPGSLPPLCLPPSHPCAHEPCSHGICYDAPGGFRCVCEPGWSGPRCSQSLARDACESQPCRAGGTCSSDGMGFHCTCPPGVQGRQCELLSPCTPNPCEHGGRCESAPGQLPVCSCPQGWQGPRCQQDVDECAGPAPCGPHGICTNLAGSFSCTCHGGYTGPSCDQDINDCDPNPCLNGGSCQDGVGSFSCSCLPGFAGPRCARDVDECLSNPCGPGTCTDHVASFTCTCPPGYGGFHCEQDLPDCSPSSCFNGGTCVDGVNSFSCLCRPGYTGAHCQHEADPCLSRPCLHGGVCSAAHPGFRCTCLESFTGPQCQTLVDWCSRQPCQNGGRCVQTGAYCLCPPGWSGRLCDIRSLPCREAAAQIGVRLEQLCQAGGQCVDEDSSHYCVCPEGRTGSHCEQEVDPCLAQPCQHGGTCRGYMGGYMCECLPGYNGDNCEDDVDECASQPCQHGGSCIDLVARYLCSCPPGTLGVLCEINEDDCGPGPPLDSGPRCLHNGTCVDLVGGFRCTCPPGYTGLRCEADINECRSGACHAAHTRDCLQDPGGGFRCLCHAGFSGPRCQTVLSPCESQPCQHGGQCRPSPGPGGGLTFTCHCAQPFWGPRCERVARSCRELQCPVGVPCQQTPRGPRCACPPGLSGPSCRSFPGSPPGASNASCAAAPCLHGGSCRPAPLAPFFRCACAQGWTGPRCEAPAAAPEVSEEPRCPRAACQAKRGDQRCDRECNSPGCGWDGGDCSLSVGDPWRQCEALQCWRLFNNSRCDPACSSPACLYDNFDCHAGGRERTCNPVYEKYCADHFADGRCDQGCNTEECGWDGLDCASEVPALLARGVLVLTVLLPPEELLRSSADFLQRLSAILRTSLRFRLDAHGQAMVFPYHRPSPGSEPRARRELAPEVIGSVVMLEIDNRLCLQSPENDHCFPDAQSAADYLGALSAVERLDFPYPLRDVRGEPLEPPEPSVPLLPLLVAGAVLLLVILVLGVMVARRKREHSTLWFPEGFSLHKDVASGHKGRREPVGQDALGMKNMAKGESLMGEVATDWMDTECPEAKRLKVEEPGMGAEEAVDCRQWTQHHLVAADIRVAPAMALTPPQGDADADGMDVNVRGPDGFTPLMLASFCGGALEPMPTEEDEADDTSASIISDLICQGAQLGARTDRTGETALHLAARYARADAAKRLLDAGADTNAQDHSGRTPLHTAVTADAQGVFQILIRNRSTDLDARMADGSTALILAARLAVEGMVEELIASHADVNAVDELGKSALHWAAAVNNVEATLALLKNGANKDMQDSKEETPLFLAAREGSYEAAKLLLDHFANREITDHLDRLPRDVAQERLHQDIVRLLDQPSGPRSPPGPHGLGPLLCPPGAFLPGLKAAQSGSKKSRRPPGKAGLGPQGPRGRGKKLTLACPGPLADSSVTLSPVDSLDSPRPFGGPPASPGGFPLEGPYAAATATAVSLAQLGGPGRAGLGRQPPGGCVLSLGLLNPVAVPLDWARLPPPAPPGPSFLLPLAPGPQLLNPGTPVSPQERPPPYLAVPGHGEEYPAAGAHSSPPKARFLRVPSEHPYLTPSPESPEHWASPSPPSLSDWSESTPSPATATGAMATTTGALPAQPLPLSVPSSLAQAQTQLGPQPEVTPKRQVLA
Dickkopf-related protein 1 (Homo sapiens), sequence (O94907 whole entry, looked up): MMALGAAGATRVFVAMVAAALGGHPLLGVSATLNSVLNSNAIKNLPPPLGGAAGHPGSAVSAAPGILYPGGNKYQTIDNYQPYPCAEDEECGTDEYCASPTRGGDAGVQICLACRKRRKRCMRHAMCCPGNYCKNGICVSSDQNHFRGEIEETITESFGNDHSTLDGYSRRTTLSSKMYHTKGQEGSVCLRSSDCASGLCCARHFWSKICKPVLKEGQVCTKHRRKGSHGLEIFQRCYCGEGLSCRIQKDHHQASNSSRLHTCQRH
Fibroblast growth factor 10 (Homo sapiens), sequence (O15520 whole entry, looked up): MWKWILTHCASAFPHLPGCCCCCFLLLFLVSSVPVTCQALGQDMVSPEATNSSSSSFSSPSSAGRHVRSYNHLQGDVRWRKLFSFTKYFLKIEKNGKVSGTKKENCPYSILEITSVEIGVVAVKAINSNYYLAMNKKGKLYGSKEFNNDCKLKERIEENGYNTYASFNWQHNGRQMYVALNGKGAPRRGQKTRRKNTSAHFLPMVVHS
Epidermal growth factor receptor (Homo sapiens), sequence (P00533 whole entry, looked up): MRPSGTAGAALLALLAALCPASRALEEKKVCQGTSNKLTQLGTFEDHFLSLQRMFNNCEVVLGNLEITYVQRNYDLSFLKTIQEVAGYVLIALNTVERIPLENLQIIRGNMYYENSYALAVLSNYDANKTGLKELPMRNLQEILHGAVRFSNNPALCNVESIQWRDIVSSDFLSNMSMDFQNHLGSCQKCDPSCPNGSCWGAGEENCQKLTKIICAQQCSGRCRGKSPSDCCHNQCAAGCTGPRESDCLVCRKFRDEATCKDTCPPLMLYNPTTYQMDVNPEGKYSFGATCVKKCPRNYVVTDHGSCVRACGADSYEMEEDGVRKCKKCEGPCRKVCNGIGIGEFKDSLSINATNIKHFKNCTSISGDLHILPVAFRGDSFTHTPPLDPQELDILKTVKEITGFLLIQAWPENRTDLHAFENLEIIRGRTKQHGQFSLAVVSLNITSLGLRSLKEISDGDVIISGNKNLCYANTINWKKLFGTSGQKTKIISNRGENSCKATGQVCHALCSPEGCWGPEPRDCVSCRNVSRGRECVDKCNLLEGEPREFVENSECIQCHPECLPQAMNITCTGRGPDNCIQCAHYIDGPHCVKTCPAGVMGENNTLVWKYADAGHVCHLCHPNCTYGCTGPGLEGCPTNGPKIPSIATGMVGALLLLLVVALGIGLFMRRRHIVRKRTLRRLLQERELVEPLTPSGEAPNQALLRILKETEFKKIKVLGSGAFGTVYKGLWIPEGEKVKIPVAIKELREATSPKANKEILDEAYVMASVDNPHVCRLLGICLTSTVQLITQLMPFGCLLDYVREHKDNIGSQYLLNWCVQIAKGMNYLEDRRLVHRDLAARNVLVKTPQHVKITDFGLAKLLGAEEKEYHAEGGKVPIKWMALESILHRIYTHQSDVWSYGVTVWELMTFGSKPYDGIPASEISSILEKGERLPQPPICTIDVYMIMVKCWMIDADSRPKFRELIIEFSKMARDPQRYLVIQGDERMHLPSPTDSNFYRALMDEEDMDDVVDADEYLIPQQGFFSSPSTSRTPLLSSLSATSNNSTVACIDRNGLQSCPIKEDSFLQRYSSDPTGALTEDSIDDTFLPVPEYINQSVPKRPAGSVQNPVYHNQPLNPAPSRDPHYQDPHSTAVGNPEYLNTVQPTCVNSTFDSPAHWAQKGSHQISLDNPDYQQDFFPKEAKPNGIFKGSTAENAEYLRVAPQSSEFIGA

For the molecule `COCCCNC(=O)[C@@]1(C)c2ccccc2C(=O)N(Cc2ccc(OC(F)(F)F)cc2)[C@H]1c1ccc(CO)cc1`, the composite z-score in experiment [1] was 0.289; in [5], -0.0493; in experiment [7], 0.134; in experiment [8], -0.598; in experiment [9], -0.519; in experiment [10] it was 0.146. The composite z-score in [11] is 0.655; in [12] it was 0.506; in experiment [13], 0.973; in experiment [15], -0.527; in [16] it was -1.3; in experiment [17], -1.11. Also, the values for the composite z-score in experiment [18], in experiment [19] and in [20] were -0.851, -0.401 and 0.153, respectively. The z-score was -0.0965 (inactive) in experiment [2]; 0.203 (inactive) in experiment [3]; -0.35 (inactive) in [4]; 0.93 (inactive) in [6]; -0.346 (inactive) in experiment [14].

For `C#CCCCON=C1C[C@@H](O)[C@@H](O)[C@@H]2[C@@H]3C(=O)N(CCC(=O)OCC)C(=O)[C@@H]3CC[C@@H]12`, the composite z-score is -0.683 in experiment [1]; 0.654 in [5]; 0.706 in [7]; -1.1 in experiment [8]; -1.01 in experiment [9]; -0.152 in experiment [10]. Further, the composite z-score is -0.346 in [11]; 1.17 in [12]; 1.51 in experiment [13]; -0.0714 in experiment [15]; -0.493 in experiment [16]; -0.905 in experiment [17]. Also, the composite z-score was -0.911 in [18], -0.908 in experiment [19] and 0.459 in [20]. For the same molecule, the z-score was -0.969 (inactive) in experiment [2]; 0.068 (inactive) in experiment [3]; -0.664 (inactive) in [4]; 0.827 (inactive) in [6]; 0.907 (inactive) in [14].

For `CCOC(=O)[C@H](Cc1ccccc1)NC(=O)CCC1CC(OC(=O)NCc2ccc3c(c2)OCO3)CC2(CCCC(COC(=O)NCc3cccc(C(F)(F)F)c3)O2)O1` (stereo not given in full), the composite z-score is 1.35 in experiment [1]; 0.735 in [5]; -0.0383 in [7]; 0.606 in experiment [8]; 1.11 in experiment [9]; 0.0293 in [10]. In addition, the composite z-score is 0.239 in experiment [11]; 0.113 in experiment [12]; -0.338 in experiment [13]; 0.984 in experiment [15]; 0.584 in [16]; 0.314 in experiment [17]. The composite z-score in experiment [18] stood at 1; in experiment [19] it was 0.495; in experiment [20], 0.321. The z-score was -0.594 (inactive) in experiment [2]; 0.926 (inactive) in [3]; 0.287 (inactive) in [4]; -1.29 (inactive) in experiment [6]; -1.18 (inactive) in experiment [14].

For the molecule `Cc1cc2c(nc1C)CCCN2CC(C)ON=C1[C@H]2CCn3c(=O)n(-c4ccccc4)c(=O)n3[C@H]2[C@H](O)[C@@H]2O[C@H]12` (stereo not given in full), the composite z-score was 1.51 in [1]; 1.42 in experiment [5]; -0.138 in experiment [7]; 0.725 in experiment [8]; 1.01 in [9]; -0.0141 in experiment [10]. In addition, the composite z-score was 0.508 in [11]; -0.013 in experiment [12]; -0.499 in experiment [13]; 0.618 in experiment [15]; 1.1 in experiment [16]; 0.822 in [17]. The values for the composite z-score in [18], in [19] and in experiment [20] were 0.828, 0.686 and 0.693, respectively. Further, the z-score in experiment [2] was -0.706 (inactive); in experiment [3] it was -0.829 (inactive); in [4] it was -0.115 (inactive); in [6] it was -0.414 (inactive); in experiment [14], -0.736 (inactive).

For the molecule `CCOC(=O)[C@H](Cc1ccccc1)NC(=O)CCC1CC(OC(=O)NCc2ccc3c(c2)OCO3)CC2(CCCC(COC(=O)NCC(c3ccccc3)c3ccccc3)O2)O1` (stereo not given in full), the composite z-score in experiment [1] was 1.16; in experiment [5], 2.34; in [7], -0.0485; in [8], 0.955; in experiment [9], 1.06; in experiment [10], -0.157. The composite z-score in [11] was 1.06; in experiment [12], -0.0362; in [13], -0.481; in experiment [15], 0.525; in [16], 1.23; in [17], 0.251. For the same molecule, the values for the composite z-score in experiment [18], in [19] and in experiment [20] were 0.929, 0.377 and -0.0374, respectively. The z-score in experiment [2] was 0.668 (inactive); in [3], 0.9 (inactive); in experiment [4], 0.687 (inactive); in [6], 0.454 (inactive); in [14], -1.45 (inactive).

For the origin of these results see PubChem BioAssay.
